From PubChem BioAssay (NCI) come the findings set out here.

About 83,000 compounds went through this panel and 20% of them were active in at least one assay; those are over-represented in the sample as a whole.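 Treatment: one concentration, 48 hours, 96-well format. Scoring: percent growth, with anything below 10 considered active.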 Unmarked numbers belong to inactive results. Active and inactive are the calls of the source.

Some test systems named below: HT29 colon; SNB-75 CNS; SNB-19 CNS; U251 CNS; PC-3 prostate; SK-MEL-5 melanoma; UACC-62 melanoma; LOX IMVI melanoma; SK-MEL-28 melanoma; SK-MEL-2 melanoma; SN12C renal; UO-31 renal; TK-10 renal; ACHN renal; CAKI-1 renal; A498 renal; CCRF-CEM leukemia; MOLT-4 leukemia; SR leukemia; EKVX NSCLC.
Common to all, as to experiment: NCI-60 one-dose screen, 48 h (100 = growth as untreated, 0 = no growth, -100 = all killed)
What all share (conditions): 10 µM unless noted

For the compound `COc1ccc2c(c1)C(=O)/C(=C/c1ccc([N+](=O)[O-])s1)O2`, the growth is -22.7% (active) in the test on HT29 colon; 12.2% with SNB-75 CNS; -5.72% (active) with SNB-19 CNS; -50.7% (active) in the test with U251 CNS; -15.7% (active) with PC-3 prostate; -13.5% (active) in the test on SK-MEL-5 melanoma. Further, the growth is -48% (active) in the test on UACC-62 melanoma; -24.9% (active) with LOX IMVI melanoma; -33.9% (active) in the test with SK-MEL-28 melanoma; -49.1% (active) in the test on SK-MEL-2 melanoma; -8.43% (active) in the test on SN12C renal; -79.1% (active) in the test with UO-31 renal. Also, the growth was -15.3% (active) in the test on TK-10 renal; -54% (active) with ACHN renal; 29.7% with CAKI-1 renal; 99.6% with A498 renal; 0.726% (active) with CCRF-CEM leukemia; 5.68% (active) in the test with MOLT-4 leukemia. Besides, the growth in the test with SR leukemia was 11.4%.

`CC1CC(C)/C(=N/NC(N)=O)C(C(O)CC2CCC(=O)NC2=O)C1` (stereo not given): the growth is 35.8% in the test with HT29 colon; 57.7% in the test with SNB-75 CNS; 31.4% in the test with SNB-19 CNS; 35.1% with U251 CNS; 40.6% in the test with PC-3 prostate; 31.7% in the test on SK-MEL-5 melanoma. Also, the growth with UACC-62 melanoma is 46.3%; in the test on LOX IMVI melanoma, 27.3%; with SK-MEL-28 melanoma, 37%; in the test on SK-MEL-2 melanoma, 33.8%; in the test with EKVX NSCLC it was 33.6%; in the test on SN12C renal it was 18.9%. For the same compound, the growth in the test on UO-31 renal is 15.9%; with TK-10 renal, 53.9%; with CAKI-1 renal, 35.5%; in the test with A498 renal, 71.1%; in the test with CCRF-CEM leukemia, 15.6%; in the test with MOLT-4 leukemia, 23%. Moreover, in the test on SR leukemia, the growth was 48.5%.

For the compound `Clc1ccc2nc(Cl)c3ccccc3c2c1`, the growth in the test with HT29 colon was 44.5%; in the test with SNB-75 CNS, -15.3% (active); in the test on SNB-19 CNS, 53.2%; in the test on U251 CNS it was 20.2%; in the test on PC-3 prostate it was 84.2%; in the test with SK-MEL-5 melanoma, 84.4%. Also, the growth with UACC-62 melanoma is 96.2%; in the test with LOX IMVI melanoma, 83.2%; with SK-MEL-28 melanoma it was 97.6%; with SK-MEL-2 melanoma it was 99%; in the test on SN12C renal, 87.3%; in the test on UO-31 renal, 4.03% (active). Moreover, the growth with TK-10 renal was 9.12% (active); in the test with ACHN renal it was 1.26% (active); in the test on CAKI-1 renal, 76.7%; in the test with A498 renal it was 19.7%; in the test on CCRF-CEM leukemia it was 81.6%; in the test with MOLT-4 leukemia, 83%. For the same compound, the growth with SR leukemia was 1.29% (active).

Consider `C=C(C)[C@H]1CC/C(C)=C/CC[C@]2(C)O[C@H]2CC/C(COC(C)=O)=C\C1=O`, for which the growth in the test with HT29 colon was 115%; with SNB-75 CNS, 120%; in the test with SNB-19 CNS, 108%; with U251 CNS, 101%; in the test with PC-3 prostate, 94.6%; in the test with SK-MEL-5 melanoma, 109%. Further, the growth in the test on UACC-62 melanoma is 108%; in the test on LOX IMVI melanoma, 88.1%; with SK-MEL-28 melanoma, 116%; in the test with EKVX NSCLC, 44.3%; in the test on SN12C renal, 104%; in the test with UO-31 renal, 69.4%. Besides, the growth is 117% with TK-10 renal; 98.9% with ACHN renal; 91.1% with A498 renal; 103% in the test on CCRF-CEM leukemia; 90.2% with MOLT-4 leukemia; 56.7% in the test on SR leukemia.

For `O=C(Nc1cccc(-n2cc(-c3ccncc3)c(-c3ccc(O)c(Cl)c3)n2)c1)Nc1ccc(Cl)c(C(F)(F)F)c1`, the growth with HT29 colon was 21.6%; in the test with SNB-75 CNS, -12% (active); in the test with SNB-19 CNS, 33.1%; with U251 CNS, -64.4% (active); with PC-3 prostate it was -22.6% (active); with SK-MEL-5 melanoma, -35.9% (active). The growth was -38.9% (active) in the test on UACC-62 melanoma; 0.0501% (active) with LOX IMVI melanoma; -12.8% (active) in the test with SK-MEL-28 melanoma; 9.97% (active) in the test with SN12C renal; -18.9% (active) with UO-31 renal; -15% (active) in the test on TK-10 renal. Besides, the growth is 10.7% in the test on ACHN renal; -30.9% (active) with CAKI-1 renal; 37.6% in the test with A498 renal; 1.32% (active) with CCRF-CEM leukemia; -20.6% (active) with MOLT-4 leukemia; 3.22% (active) in the test with SR leukemia.

As to `Oc1[nH]c2ccccc2c1/C=c1/ccc2c(c1)N=C(c1cc(F)cc(F)c1)N=2`, the growth is 57.6% with HT29 colon; 51.6% in the test with SNB-75 CNS; 67.9% in the test with SNB-19 CNS; 53% in the test on U251 CNS; 26.2% in the test on PC-3 prostate; 69.5% in the test on SK-MEL-5 melanoma. The growth in the test on UACC-62 melanoma was 58.2%; in the test on LOX IMVI melanoma, 52%; with SK-MEL-28 melanoma, 77.4%; in the test on EKVX NSCLC, 70.7%; with SN12C renal, 68.2%; in the test with UO-31 renal, 60.2%. Further, the growth with TK-10 renal was 114%; with ACHN renal, 50.9%; with CAKI-1 renal it was 52.1%; in the test on A498 renal, 60.5%; in the test with CCRF-CEM leukemia, -3.33% (active); in the test with MOLT-4 leukemia it was 21%. In addition, the growth in the test on SR leukemia was 19.9%.

For `CNc1ccc(CSc2ccc(Cl)cc2)cc1`, the growth in the test with HT29 colon was 109%; in the test on SNB-75 CNS, 95.4%; in the test with SNB-19 CNS, 89.5%; in the test with U251 CNS, 97.4%; with PC-3 prostate it was 72.9%; with SK-MEL-5 melanoma it was 97.9%. In addition, the growth was 83% in the test on UACC-62 melanoma; 103% in the test with LOX IMVI melanoma; 112% in the test on SK-MEL-28 melanoma; 104% with EKVX NSCLC; 92.2% with SN12C renal; 58.3% with UO-31 renal. The growth is 126% in the test with TK-10 renal; 106% in the test on ACHN renal; -3.51% (active) with CAKI-1 renal; 87% in the test with A498 renal; 33.3% in the test with CCRF-CEM leukemia; 61.5% with MOLT-4 leukemia. Also, the growth in the test with SR leukemia was 55.8%.

As to `NC(=O)SCC(=O)Nc1ccccc1-c1ccccc1`, the growth in the test on HT29 colon was 87.2%; with SNB-75 CNS, 138%; in the test with SNB-19 CNS it was 89.5%; in the test with U251 CNS, 92.9%; with PC-3 prostate it was 90.2%; in the test on SK-MEL-5 melanoma, 111%. Further, the growth with UACC-62 melanoma was 81.5%; in the test with LOX IMVI melanoma it was 90.6%; in the test on SK-MEL-28 melanoma, 116%; with EKVX NSCLC, 121%; in the test on SN12C renal it was 90.7%; in the test on UO-31 renal, 64.9%. The growth is 106% in the test on TK-10 renal; 83% with ACHN renal; 105% in the test with CAKI-1 renal; 103% with CCRF-CEM leukemia; 98% with MOLT-4 leukemia; 122% in the test on SR leukemia.

Turning to `COc1cc2c(c(OC)c1OC)-c1ccc(NN(C(=O)c3ccccc3)C(=O)c3ccccc3)c(=O)cc1[C@@H](NC(C)=O)CC2` (tested in a mixture with another compound), the growth is 6.31% (active) in the test with HT29 colon; 27.7% with SNB-75 CNS; 49.1% in the test with SNB-19 CNS; 24.8% with U251 CNS; 40.9% in the test with PC-3 prostate; 20.2% with SK-MEL-5 melanoma. The growth was 59.6% in the test with UACC-62 melanoma; 52.9% in the test with SK-MEL-28 melanoma; 10.4% with SK-MEL-2 melanoma; 30.8% in the test with EKVX NSCLC; 64.8% with SN12C renal; 62.3% in the test with UO-31 renal. The growth with TK-10 renal was 40.8%; with ACHN renal, 63%; with CAKI-1 renal it was -2.24% (active); in the test with A498 renal it was 15.1%; with CCRF-CEM leukemia, 41.9%; with MOLT-4 leukemia, 22.8%. In the test with SR leukemia, the growth is 18.1%.

Regarding `Cc1ccc(C(=O)Nc2ccc(Cl)cc2C(=O)NCc2ccccc2)cc1`, the growth with HT29 colon was 23.3%; in the test with SNB-75 CNS it was 67.3%; in the test on SNB-19 CNS, 92.8%; in the test with U251 CNS it was 81.5%; with PC-3 prostate it was 76.6%; in the test on SK-MEL-5 melanoma, 78.4%. Also, the growth is 70.7% with UACC-62 melanoma; 79.2% with LOX IMVI melanoma; 83.7% in the test with SK-MEL-28 melanoma; 80.3% with EKVX NSCLC; 97.7% in the test on SN12C renal; 76.5% with UO-31 renal. The growth in the test with TK-10 renal is 105%; in the test on ACHN renal, 86.4%; with CAKI-1 renal, 77.7%; in the test with A498 renal it was 79.2%; with CCRF-CEM leukemia it was 73.9%; with MOLT-4 leukemia, 51.4%. For the same compound, the growth in the test with SR leukemia was 37.1%.

`COc1ccc2nc(NC(=O)c3cc(-c4ccc(F)cc4)n4nc(-c5ccccc5)cc4n3)sc2c1`: the growth in the test with HT29 colon was 92.5%; in the test on SNB-75 CNS, 80.4%; in the test with SNB-19 CNS it was 83.3%; in the test on U251 CNS, 64.2%; in the test on PC-3 prostate, 63.7%; with SK-MEL-5 melanoma, 55.5%. The growth with UACC-62 melanoma was 67.9%; in the test with LOX IMVI melanoma it was 67.9%; in the test with SK-MEL-28 melanoma, 73.1%; with EKVX NSCLC, 79.5%; with SN12C renal, 88.6%; with UO-31 renal, 73.6%. Moreover, the growth is 134% in the test on TK-10 renal; 67.5% in the test on ACHN renal; 77.5% in the test with CAKI-1 renal; 83.4% in the test on A498 renal; 64.1% with CCRF-CEM leukemia; 96.1% in the test on MOLT-4 leukemia.
